Read-out in assay [1]: Thrombomodulin, THBD (gene 7056)
Put plainly: BSK_3C_Thrombomodulin: BioMAP Diversity Plus: 3C Assay for Thrombomodulin Biomarker Activity (AID 2283029). As to conditions: primary human endothelial cells (HUVEC); actives raise or lower the signal. An outline of the steps: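 ELISA measurement of thrombomodulin on HUVEC surface 24 h after chemical dosing; activity fitted in both directions relative to DMSO vehicle.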

Read-out in assay [2]: Urokinase-type plasminogen activator receptor (uPAR), PLAUR (gene 5329)
Put plainly: BSK_4H_uPAR: BioMAP Diversity Plus: 4H Assay for Urokinase-type plasminogen activator receptor (uPAR) Biomarker Activity (AID 2283030). As to conditions: primary human endothelial cells (HUVEC); actives raise or lower the signal. The essentials:
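uPAR level read by ELISA on HUVEC cultures (BioMAP 4H) 24 h post-dosing, analyzed for gain or loss relative to DMSO. Parallel SRB staining assessed overt cytotoxicity.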

Read-out in assay [3]: Vascular endothelial growth factor receptor 2 (Homo sapiens) (UniProt P35968)
Put plainly: BSK_4H_VEGFRII: BioMAP Diversity Plus: 4H Assay for Vascular endothelial growth factor receptor 2 (VEGFR2) Biomarker Activity (AID 2283031).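 As to AC50: cell-surface VEGFR2 protein level quantified by ELISA.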 The settings on record: primary human endothelial cells (HUVEC); actives raise or lower the signal. The essentials:
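Measured by ELISA after 24 h of compound treatment: VEGFR2 on primary human umbilical vein endothelial cells, fitted in both directions relative to DMSO. Parallel cultures received SRB staining (560 nm) for overt cytotoxicity.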

Read-out in assay [4]: Human Leukocyte Antigen - DR isotype (HLADR), HLA-DRA (gene 3122)
Put plainly: BSK_BE3C_HLADR: BioMAP Diversity Plus: BE3C Assay for Human Leukocyte Antigen - DR isotype (HLADR) Biomarker Activity (AID 2283032). As to conditions: primary human bronchial epithelial cells; actives raise or lower the signal. An outline of the steps:
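Cell-surface HLA-DR ELISA readout at 24 h after dosing in the BE3C primary human lung bronchial epithelial system; gain or loss of signal against DMSO, with parallel sulforhodamine B staining of total protein for overt cytotoxicity.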

Read-out in assay [5]: Vascular cell adhesion molecule 1 (VCAM1), VCAM1 (gene 7412)
Put plainly: BSK_4H_VCAM1: BioMAP Diversity Plus: 4H Assay for Vascular cell adhesion molecule 1 (VCAM1) Biomarker Activity (AID 2283033).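 As to outcome: cell-surface VCAM-1 protein measured by ELISA.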 As to conditions: primary human endothelial cells (HUVEC); actives raise or lower the signal. The essentials: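 VCAM-1 ELISA read 24 h after chemical dosing of HUVEC in the BioMAP 4H system, with gain or loss of signal fitted relative to DMSO. Parallel SRB staining (560 nm) checked overt cytotoxicity.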

Read-out in assay [6]: Interferon-gamma inducible Protein 10 (IP10), CXCL10 (gene 3627)
Put plainly: BSK_BE3C_IP10: BioMAP Diversity Plus: BE3C Assay for Interferon-gamma inducible Protein 10 (IP10) Biomarker Activity (AID 2283034). The settings on record: primary human bronchial epithelial cells; actives raise or lower the signal. An outline of the steps:
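IP-10 quantified by ELISA in human primary bronchial epithelial cell cultures at 24 hours post-dosing. Gain or loss of signal fitted relative to DMSO; parallel SRB staining assessed overt cytotoxicity.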

Read-out in assay [7]: Monokine induced gamma interferon (MIG), CXCL9 (gene 4283)
Put plainly: BSK_BE3C_MIG: BioMAP Diversity Plus: BE3C Assay for Monokine induced gamma interferon (MIG) Biomarker Activity (AID 2283035). The settings on record: primary human bronchial epithelial cells; actives raise or lower the signal. The essentials:
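hu bronchial epithelial 1° cells, 24 h cpd; MIG by ELISA; bidirectional fit, DMSO = baseline.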

Read-out in assay [8]: Transforming growth factor beta 1 (TGFb1), TGFB1 (gene 7040)
Put plainly: BSK_BE3C_TGFb1: BioMAP Diversity Plus: BE3C Assay for Transforming growth factor beta 1 (TGFb1) Biomarker Activity (AID 2283036;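 as to outcome: TGF-b1 protein level measured by ELISA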). The settings on record: primary human bronchial epithelial cells; actives raise or lower the signal. The essentials:
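ELISA readout of TGF-b1 from human lung bronchial epithelial primary cells, taken 24 h post-treatment. Gain or loss of signal fitted relative to DMSO baseline, with parallel SRB staining for overt cytotoxicity.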

Read-out in assay [9]: Plasminogen activator inhibitor-1 (PAI1), SERPINE1 (gene 5054)
Put plainly: BSK_BE3C_PAI1: BioMAP Diversity Plus: BE3C Assay for Plasminogen activator inhibitor-1 (PAI1) Biomarker Activity (AID 2283037). The settings on record: primary human bronchial epithelial cells; actives raise or lower the signal. An outline of the steps: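 PAI-1 was measured by ELISA in human primary bronchial epithelial cultures 24 h after chemical dosing, with cytotoxicity checked by SRB total-protein staining in parallel cultures. Activity was fitted in both directions relative to DMSO.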

Read-out in assay [10]: urokinase plasminogen activator (uPA), PLAU (gene 5328)
Put plainly: BSK_BE3C_uPA: BioMAP Diversity Plus: BE3C Assay for urokinase plasminogen activator (uPA) Biomarker Activity (AID 2283038).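 As to outcome: uPA protein level quantified by ELISA in cell cultures; uPA read one day after compound addition.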 The settings on record: primary human bronchial epithelial cells; actives raise or lower the signal. The essentials: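 ELISA for uPA on human primary bronchial epithelial cultures 24 h post-treatment, gain or loss against DMSO. Parallel SRB staining (0.1% after 10% TCA fixation, 560 nm) assessed overt cytotoxicity.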

Active and inactive are the calls of the source. The calls were made as follows: active = hit-call score of the fitted dose curve at least 0.9, where 1 is the maximum; inactive = score below 0.9.

The term AC50 denotes the midpoint of the concentration-response curve, whichever way the signal moves. Take `COC(=O)NC(=S)Nc1ccccc1NC(=S)NC(=O)OC`: the AC50 in assay [1] was 10.8 µM (active); in assay [5], 0.312 µM (active). The result in assay [2], in [3], in assay [4], in [6], in assay [7] and in [8] was inactive. Also, the result in [9] and in [10] was inactive.
Turning to `CC1(C)C(C(=O)OC(C#N)c2cccc(Oc3ccccc3)c2)C1(C)C` (stereo unspecified), the outcome in assay [1], in [2], in [3], in assay [4], in assay [5] and in assay [6] was inactive. The result in [7], in assay [9] and in assay [10] was inactive.
As for `CCCC(=NOCC)C1=C(O)CC(CC(C)SCC)CC1=O` (stereo unspecified), the result in assay [1], in assay [2], in assay [3], in assay [4], in [5] and in [6] was inactive. Also, the result in assay [7], in assay [8], in assay [9] and in [10] was inactive.
Regarding `Nc1cnn(-c2ccccc2)c(=O)c1Cl`, the result in assay [1], in assay [2], in assay [4], in assay [5], in [6] and in assay [7] was inactive. For the same molecule, the result in assay [8], in assay [9] and in [10] was inactive.
Regarding `CN/C(=N\[N+](=O)[O-])NCc1cnc(Cl)s1`, the outcome in assay [1], in [2], in assay [4], in assay [5], in assay [6] and in assay [7] was inactive. Moreover, the result in [8], in [9] and in assay [10] was inactive.
Regarding `Nc1c(Cl)c(F)nc(OCC(=O)O)c1Cl`, the result in assay [1], in assay [2], in assay [4], in assay [5], in assay [6] and in [7] was inactive. For the same molecule, the outcome in assay [8], in assay [9] and in assay [10] was inactive.
As to `COCC(=O)N(c1c(C)cccc1C)C(C)C(=O)OC` (stereo unspecified), the outcome in assay [1], in assay [2], in assay [3], in assay [4], in assay [5] and in [6] was inactive. Moreover, the outcome in [7], in assay [9] and in assay [10] was inactive.
Take `CCN(CC)C(=O)C(C)Oc1cccc2ccccc12` (stereo unspecified): the result in assay [1], in assay [2], in assay [3], in [4], in assay [5] and in assay [6] was inactive. In addition, the result in assay [7], in assay [9] and in [10] was inactive.
As for `COC(=O)NS(=O)(=O)c1ccc(N)cc1`, the outcome in assay [1], in assay [2], in assay [3], in assay [4], in assay [5] and in [6] was inactive. The outcome in assay [7], in assay [9] and in [10] was inactive.
For the molecule `CC(C)Oc1cccc(NC(=O)c2ccccc2C(F)(F)F)c1`, the outcome in assay [1], in assay [2], in assay [4], in [5], in [6] and in assay [7] was inactive. In addition, the result in [8], in assay [9] and in assay [10] was inactive.
In the case of `Cc1c(COC(=O)[C@@H]2[C@H](/C=C(\Cl)C(F)(F)F)C2(C)C)cccc1-c1ccccc1`, the AC50 in assay [1] was 4.98 µM (active); in assay [5] it was 3.91 µM (active). Moreover, the outcome in [2], in assay [3], in assay [4], in assay [6], in [7] and in assay [9] was inactive. The outcome in assay [10] was inactive.
Turning to `CCOC(=O)C(C)OC(=O)c1cc(Oc2ccc(C(F)(F)F)cc2Cl)ccc1[N+](=O)[O-]` (stereo unspecified), the outcome in [1], in assay [3], in assay [5], in assay [6], in assay [7] and in [9] was inactive. Besides, the result in assay [10] was inactive. Further, the AC50 is 10 µM (active) in assay [2] and 29.7 µM (active) in [4].
Consider `CC1(C)CON(Cc2ccccc2Cl)C1=O`, for which the result in assay [1], in assay [2], in assay [3], in assay [4], in [5] and in assay [6] was inactive. Further, the outcome in [7], in assay [9] and in [10] was inactive. Moreover, the AC50 in assay [8] is 37.2 µM (active).
Consider `CCCCOCN(C(=O)CCl)c1c(CC)cccc1CC`, for which the AC50 in assay [1] is 8.66 µM (active); in assay [2], 38.8 µM (active); in assay [3], 31.1 µM (active); in [4] it was 29.8 µM (active); in assay [5], 28.9 µM (active); in assay [6], 35.5 µM (active). In addition, the half-maximal activity concentration (AC50) was 36.5 µM (active) in assay [7], 31.9 µM (active) in assay [8], 30.7 µM (active) in assay [9] and 31.4 µM (active) in [10].
Take `COP(=O)(OC)O/C(C)=C/C(=O)N(C)C`: the outcome in assay [1], in [2], in [3], in assay [4], in assay [5] and in assay [6] was inactive. Moreover, the result in assay [7], in assay [9] and in assay [10] was inactive.
Take `Cn1c(-c2ccccc2)cc(-c2ccccc2)[n+]1C`: the result in assay [1], in [2], in assay [3], in assay [5], in [7] and in assay [8] was inactive. In addition, the outcome in assay [9] and in assay [10] was inactive. Further, the figures for the concentration at half-maximal activity (AC50) in assay [4] and in assay [6] were 3.97 µM (active) and 16.5 µM (active), respectively.
As for `N#Cc1c(Cl)cccc1Cl`, the result in assay [1], in assay [2], in [3], in assay [4], in assay [5] and in assay [6] was inactive. For the same molecule, the result in [7], in [9] and in [10] was inactive.
Regarding `CC(C)N1C(=O)N(c2ccccc2)CSC1=NC(C)(C)C`, the outcome in assay [1], in assay [3], in [7], in [9] and in assay [10] was inactive. Moreover, the AC50 in assay [2] was 31.7 µM (active); in assay [4], 28.9 µM (active); in [5], 29.8 µM (active); in assay [6], 30.4 µM (active).
Consider `CC(C)=CC1C(C(=O)OCc2coc(Cc3ccccc3)c2)C1(C)C` (stereo unspecified), for which the outcome in assay [1], in assay [2], in assay [3], in assay [4], in [6] and in [7] was inactive. The outcome in assay [8], in [9] and in assay [10] was inactive. The AC50 in assay [5] was 4.5 µM (active).
For `CCCCC(O)(Cn1cncn1)c1ccc(Cl)cc1Cl` (stereo unspecified), the outcome in [1], in assay [2], in assay [3], in assay [5], in assay [7] and in assay [8] was inactive. Moreover, the outcome in [9] and in assay [10] was inactive. For the same molecule, the concentration at half-maximal activity (AC50) in assay [4] is 16 µM (active); in assay [6] it was 26.8 µM (active).
On to `CCCCC(C#N)(Cn1cncn1)c1ccc(Cl)cc1` (stereo unspecified), for which the outcome in [1], in assay [2], in assay [3], in assay [4], in assay [5] and in assay [6] was inactive. For the same molecule, the result in assay [7], in assay [9] and in assay [10] was inactive.

For the origin of these results see PubChem BioAssay (EPA / NIEHS).
